ELG1 genotox: qHTS screen for small molecules that induce genotoxicity in human embryonic kidney (HEK293T) cells expressing luciferase-tagged ELG1; Potency, µM (top dose mostly 46 µM), inactives show at the highest dose activity change, positive = activation, hits mostly activators; actives 1.3% (n = 330,000); HEK293T ELG1-luciferase reporter, luminescence, 16 h; AID 504466, 2011; further: % of control where 0% means no effect; nearly all actives have a fitted effect of over 60% in size
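Cells (2,000/well) expressing the ELG1-luciferase fusion are dosed by pin tool and kept 16 hr at 37 °C, 5% CO2. Signal comes from ONE-Glo luciferase reagent after 30 min at room temperature.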
SMN2 splice enh: qHTS Assay for Enhancers of SMN2 Splice Variant Expression. HEK293 SMN2-luciferase splicing reporter, luminescence, 30-36 h. Potency, µM (titrated, usually from 46.1 µM), for the others: at the top dose activity change, positive = activation, hits mostly activators. actives 2.8% (n = 210,000). AID 1458, 2008; further: % of control where 0% means no effect; nearly all actives have a fitted effect of over 55% in size
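qHTS luciferase splicing reporter: luminescence rises when SMN2 exon 7 is included in transfected HEK293 cells. Compound exposure lasted 30-36 h at 37C, with 4.5 mM final sodium butyrate as control, followed by a ONE-Glo read.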
NPC1 promoter act: qHTS Assay for NPC1 Promoter Activators; Huh7 NPC1 promoter luciferase reporter, 24 h; Potency, µM (top dose mostly 9.22 µM), without a hit: at the top dose activation, actives largely listed as activators; actives 2.4% (n = 320,000); AID 485313, 2010; further: % of control where 0% means no effect; nearly all actives have a fitted effect of over 60% in size
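In 1536-well qHTS, Huh7 cells harboring an NPC1 promoter–luciferase construct received compound for 24 h; activation was quantified by luminescence following luciferase reagent addition.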
KinaseGlo FLuc: Counterscreen for Luciferase (Kinase-Glo TM) Inhibition; Potency, µM (doses to about 38.3 µM), without a hit: at the highest dose activity change, negative = inhibition, usual class: inhibitors; Luciferin 4-monooxygenase (Photuris pensylvanica), Q27757; actives 0.28% (n = 200,000); Kinase-Glo luciferase, ATP luminescence, 8 min; further: on the % scale 0 is the no-effect control and ±100 the full control effect; nearly all actives have a fitted effect of over 60% in size
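Kinase-Glo luciferase light output from ATP and luciferin was measured with 10 uM ATP, within the enzyme's linear range. Buffer: 50 mM imidazole pH 7.2, 50 mM KCl, 7 mM MgCl2, 0.01% Tween 20, 0.05% BSA; luminescence read after 8 min at ambient temperature.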
FLuc counter: qHTS profiling assay for firefly luciferase inhibitor/activator using purifed enzyme and Km concentrations of substrates (counterscreen for miR-21 project); actives 6.9% (n = 360,000); Potency, µM (top dose mostly 57.5 µM), without a hit: at the highest dose activity change, negative = inhibition, hits mostly inhibitors; Luciferin 4-monooxygenase (Photinus pyralis), P08659; purified FLuc, Km substrates, luminescence inhibition;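 further: plate controls were vehicle for no effect and reference inhibitor for full effect; nearly all actives have a fitted effect of over 55% in size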
Target sequence (P08659 whole entry, looked up): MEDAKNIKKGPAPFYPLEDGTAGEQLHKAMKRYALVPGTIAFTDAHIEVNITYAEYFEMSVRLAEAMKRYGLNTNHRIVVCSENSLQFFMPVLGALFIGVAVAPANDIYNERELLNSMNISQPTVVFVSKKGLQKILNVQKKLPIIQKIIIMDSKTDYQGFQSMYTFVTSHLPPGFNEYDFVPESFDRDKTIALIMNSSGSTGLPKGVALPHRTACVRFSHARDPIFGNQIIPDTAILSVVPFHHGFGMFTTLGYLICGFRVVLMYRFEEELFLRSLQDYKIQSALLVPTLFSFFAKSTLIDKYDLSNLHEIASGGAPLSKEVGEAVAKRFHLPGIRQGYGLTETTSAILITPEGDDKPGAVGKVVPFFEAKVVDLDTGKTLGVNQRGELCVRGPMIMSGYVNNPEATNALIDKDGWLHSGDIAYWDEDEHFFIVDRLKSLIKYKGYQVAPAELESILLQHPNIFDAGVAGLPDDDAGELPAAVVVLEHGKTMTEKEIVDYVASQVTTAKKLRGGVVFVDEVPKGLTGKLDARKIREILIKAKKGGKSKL
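Biochemical qHTS of compounds, final roughly 60 µM downward over six points, against 10 nM purified firefly luciferase using Km concentrations of substrates (10 uM D-luciferin, 10 uM ATP) in Tris acetate pH 7.5 buffer; luminescence output.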
Rab9 promoter act: qHTS Assay for Rab9 Promoter Activators; Huh7 Rab9 promoter-luciferase reporter, luminescence, 24 h; AID 485297, 2010; Potency, µM (titrated, usually from 9.22 µM), inactives show at the highest dose activation, negative = inhibition, most hits filed as activators; actives 2.8% (n = 320,000); further: % of control where 0% means no effect; nearly all actives have a fitted effect of over 60% in size
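Huh7 cells stably carrying Rab9 promoter–luciferase reporter, plated 1500 cells/well, compound added after 2 h and incubated 24 h at 37 °C; luciferase luminescence then read after 10 min with detection reagent.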
* = called active by the depositor; u = inconclusive; x = no result shown; [ ] = dose if it differs, or a comment. Compounds with a hit are over-represented: about 7.3% of the library has one in this group of screens. The call rests on the fitted dose curve; in most records, active means well fitted curve in the direction sought with a large enough effect; inconclusive means small, poorly fitted or top-dose-only effect, or another doubt; inactive means no such curve, though single readings can be large; an effect the other way counts as inactive or inconclusive. Potency means the concentration at half of the fitted maximal effect.

SMILES	ELG1 genotox	SMN2 splice enh	NPC1 promoter act	KinaseGlo FLuc	FLuc counter	Rab9 promoter act
CC(C)c1ccc(NC(=O)Cc2ccc(NC3=NC4CS(=O)(=O)CC4S3)cc2)cc1 (stereo unspecified)	13.2%	x	1.9%	x	21.3µM*	18.9%
Cc1cc(/C(N)=N/OC(=O)c2cccc(Cl)c2)no1	u	x	1.5%	x	6.75µM*	15.4%
O=C(N/N=C/C(Br)=C/c1ccccc1)NC1CCCCC1	u	29.1%	10.2%	4.5%	u	23.0%
CCSC1=C(C#N)C2(CCCCC2)C(C#N)=C(N)N1	-1.5%	-13.0%	-4.6%	-3.4%	6.01µM*	12.6%
CCN1CCN(c2cc(C)c3cc(NC(=O)c4ccc(OC)c(OC)c4)ccc3n2)CC1	1.2%	12.7%	5.4%	0.3%	-14.9%	-1.5%
CCCCc1nc2c(c3c1C[C@H](C)OC3)CN(S(=O)(=O)c1ccc(NC(C)=O)cc1)CC2	x	-5.9%[9.22 µM]	x	-8.2%[7.66 µM]	x	x
CNCCCCc1cnc(C)c2[nH]c3ccccc3c12	x	-41.7%	x	0.5%	x	x
c1cncc(CSc2ccc(-c3cccnc3)nn2)c1	3.0%	11.1%	0.2%	-1.1%	-8.7%	-1.8%
CN(C)c1ccc(/C=N/NC(=O)c2ccccc2)cc1	u	11.2µM*	2.82µM*	u	5.36µM*	0.891µM*
CC(C)(C)c1ccc(-c2nc3cc(NC(=O)c4cccc(Br)c4)ccc3o2)cc1	x	-9.3%	x	x	2.0%	x
CCCCNC(=O)C1CCN(S(=O)(=O)CCC)CC1	x	x	x	x	-0.8%	x
CCCn1c(C)cc(/C=C(\C#N)C(=O)OCC(=O)NC(=O)NC(C)(C)C)c1C	-0.5%	4.1%	0.9%	-1.3%	16.9µM*	-3.0%
CCN(Cc1ccccc1)S(=O)(=O)c1ccc2c(c1)CC(C)N2C(=O)C1CCC1 (stereo unspecified)	x	x	x	x	-5.0%	x
Cc1cc(C)c(S(=O)(=O)N2CCC(N3CCN(Cc4ccc(F)cc4)C(=O)C3=O)CC2)c(C)c1	x	x	x	x	-0.1%	x
COc1ccc(C(CC(=O)Nc2ccc(C)cn2)N2Cc3ccccc3C2=O)cc1OC (stereo unspecified)	x	x	x	x	-2.1%	x
COCCCNC(=O)Cc1c(C)c2c(cc(C)c3c(C(C)(C)C)coc32)oc1=O	-3.8%	x	-10.9%	x	10.7µM*	-19.8%
COc1ccc(CNC(=O)c2cnn3c(C)c(Cc4ccc(F)cc4)c(C)nc23)cc1	x	x	x	x	-5.0%	x
CC(=O)Nc1scc(C)c1-c1nc2ccccc2s1	-6.5%	x	-2.2%	x	3.8%	-2.2%
CC(=O)N(c1ccccc1)c1nnc(-c2cnc(C)cn2)s1	9.2µM*	x	1.58µM*	1.1%	u	3.16µM*
CCn1c(SCC(=O)c2cc(C)n(-c3ccc(C(=O)OC)cc3)c2C)nnc1-c1cccnc1	-16.8%	-6.8%	-1.5%	-4.9%	15.1µM*	-3.5%
O=C(Cc1nc2ccccc2[nH]1)c1cccc([N+](=O)[O-])c1	-6.1%	x	u	x	23.9µM*	5.6%
CCOCC(=O)Nc1ccc(Br)c(C)c1	u	6.2%	16.3%	1.3%	u	u
O=C(O)CSc1nc2ccccc2o1	5.6%	-6.2%	0.7%	-1.0%	-13.4%	11.6%
O=C(N/N=C/c1cccs1)c1cccc2cc[nH]c12	-8.2%	-18.5%	u	-0.1%	23.9µM*	u
COC(=O)c1ccc(NC(=O)c2ccc(NC(=O)c3ccco3)cc2)cc1	-7.5%	x	1.1%	x	1.5%	0.7%
SMILES	ELG1 genotox	SMN2 splice enh	NPC1 promoter act	KinaseGlo FLuc	FLuc counter	Rab9 promoter act
Cc1nc(CC(=O)Nc2cc(Cl)ccc2C)cs1	x	-1.8%	x	x	-7.0%	x
Cc1cc(C(=O)NNC(=O)c2ccc(Cl)cc2)no1	3.0%	x	-8.3%	x	1.6%	-5.8%
COc1ccc(C(=O)NCc2cn3ccsc3n2)cc1OC	-1.1%	-4.0%	8.3%	-0.4%	0.0%	0.1%
COC(=O)c1ccc(NC(=O)CSc2nc(=O)[nH]c3c2CCCC3)cc1	x	x	x	x	0.6%	x
Cn1c(=O)c2sccc2n2c(CCCC(=O)Nc3ccc(Oc4ccccc4)cc3)nnc12	x	x	x	x	-19.3%	x
O=C(NC1=NCCS1)c1ccccc1Cl	5.1%	x	2.3%	x	-18.9%	4.4%
O=C(OCC1OC(OC(=O)c2cc(O)c(O)c(OC(=O)c3cc(O)c(O)c(O)c3)c2)[C@@H](OC(=O)c2cc(O)c(O)c(OC(=O)c3cc(O)c(O)c(O)c3)c2)C(OC(=O)c2cc(O)c(O)c(OC(=O)c3cc(O)c(O)c(O)c3)c2)C1OC(=O)c1cc(O)c(O)c(OC(=O)c2cc(O)c(O)c(O)c2)c1)c1cc(O)c(O)c(OC(=O)c2cc(O)c(O)c(O)c2)c1 (stereo partly specified)	x	-96.8%	x	8.9%	x	x
Cn1cccc1/C=C1\SC(=Nc2cccc(O)c2)NC1=O	u	x	11.6%	x	12µM*	u
O=C(N/N=C/C(Br)=C\c1ccccc1)c1cccs1	u	x	2.24µM*	x	2.13µM*	1.58µM*
COC(=O)c1ccc2nc(-c3ccc4c(c3)OCO4)cn2c1	u	x	0.224µM*	u	0.301µM*	0.1µM*
NC(=O)C1CCN(c2nc(-c3ccc4occc(=O)c4c3)cs2)CC1	3.6%	x	u	x	u	2.51µM*
Cn1c(N)c(C(=O)c2cc(-c3ccncc3)nc3ccccc23)c(=O)n(C)c1=O	u	11.7%	-1.9%	-11.9%	23.9µM*	0.5%
CCn1ncc(/C=N/NC(=O)c2ccc3c(c2)OCO3)c1C	6.7%	17.0%	-10.2%	-10.7%	16.9µM*	6.8%
Cc1cccc(NC(=O)Nc2cccs2)c1C	x	5.2%	x	x	u	x
CC1=NN(C(N)=S)C(=O)C1N=Nc1ccc(C)cc1C (stereo unspecified)	11.2µM*	14.1µM*	u	-4.1%	4.78µM*	u
CC(=O)c1cccc(NS(=O)(=O)c2cccc(C(=O)O)c2)c1	x	x	x	-1.4%	x	x
Cc1ccnc(NC(=O)CNC(=O)c2cccs2)c1	3.5%	x	2.2%	x	0.5%	-3.9%
Fc1cccc(CSc2ccc(-c3ccco3)nn2)c1	u	u	u	-3.8%	12µM*	u
C=CCNc1oc(-c2ccc(OC)cc2)nc1C#N	14.6µM*	u	u	6.6%	8.49µM*	2.82µM*
O=c1c2sc(-c3ccccc3)cc2nc2n1CCC2	u	2.24µM*	0.562µM*	u	1.35µM*	0.447µM*
O=C(c1cc(-c2ccc(Br)cc2)on1)N1CCCCCC1	16.4µM*	x	0.708µM*	x	1.35µM*	0.631µM*
CCC(C(=O)N1CCN(c2cc(Cl)ccc2C)CC1)n1nc(C)n2c(cc3occc32)c1=O (stereo unspecified)	x	-60.3%	x	x	4.8%	x
COC(=O)c1cc(C(=O)Nc2nc3ccccc3[nH]2)cc([N+](=O)[O-])c1	0.0%	x	16.6%	x	4.78µM*	3.8%

Compound activity as filed in PubChem BioAssay.
